Some test systems named below: BT-549 breast; MDA-MB-435 melanoma; SW-620 colon; MCF7 breast; HCT-116 colon; HCC-2998 colon; KM12 colon.
Common to all, as to test: NCI-60 one-dose screen, 48 h (100 = growth as untreated, 0 = no growth, -100 = all killed)
Common to all, as to conditions: 10 µM

About 83,000 compounds went through this panel and 20% of them were active in at least one assay; those are over-represented in the sample as a whole.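 Cell lines were cultured in 96-well plates, exposed to a single compound concentration, and assessed for percent growth 48 hours later.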 Unmarked numbers belong to inactive results. Activity calls are given as the source filed them. How the source made its calls: active means growth percent below 10; inactive means the rest.

For `Cc1ccc(Nc2nnc(-c3cc(-c4ccncc4)n(-c4ccccc4)n3)s2)cc1`, the growth with BT-549 breast is 64.8%; in the assay with MDA-MB-435 melanoma, 78.3%; with SW-620 colon, 94%; with MCF7 breast, 80.3%; with HCT-116 colon, 51.3%; with HCC-2998 colon, 57.1%. The growth in the assay with KM12 colon is 50.8%.

Regarding `CCOC(=O)N1C/C(=C/c2ccc(OC)cc2)C(=O)/C(=C/c2ccc(OC)cc2)C1`, the growth in the assay on BT-549 breast was -12.8% (active); in the assay on MDA-MB-435 melanoma, -33.4% (active); with SW-620 colon, -38.7% (active); with MCF7 breast, -5.59% (active); in the assay on HCT-116 colon, -82.8% (active); in the assay with HCC-2998 colon it was -92.5% (active).

On to `Cc1cccc2c(NCCN(C)C)c3cccc(C(=O)NCCN(C)C)c3nc12`, for which the growth with BT-549 breast was 18.2%; in the assay with MDA-MB-435 melanoma, 8.12% (active); with SW-620 colon it was 4.11% (active); in the assay on MCF7 breast, 2.67% (active); in the assay on HCT-116 colon, 8.86% (active); in the assay with HCC-2998 colon it was -22.8% (active). Also, the growth with KM12 colon is -27.6% (active).

Take `COc1ccc(OC)c(/C=C/c2nnc(Nc3ccc(Cl)cc3)o2)c1`: the growth was 97.4% in the assay with BT-549 breast; 69.8% in the assay with MDA-MB-435 melanoma; 66.7% in the assay with SW-620 colon; 74.5% in the assay with MCF7 breast; 21.9% in the assay with HCT-116 colon; 55.4% in the assay on HCC-2998 colon.

Consider `N=c1c2c(-c3ccccc3)c(-c3ccccc3)n(Cc3ccccc3)c2ncn1CCCO`, for which the growth with BT-549 breast is 88.5%; with MDA-MB-435 melanoma, 34.2%; with SW-620 colon, 21.6%; with MCF7 breast, 2.77% (active); in the assay on HCT-116 colon, 13.3%; in the assay with HCC-2998 colon it was 64.3%.

`N#CCCN1C/C(=C/c2ccc(Br)cc2)C(=O)/C(=C/c2ccc(Br)cc2)C1`: the growth in the assay on BT-549 breast is -23.3% (active); in the assay with MDA-MB-435 melanoma it was -43.3% (active); with SW-620 colon, -53.7% (active); in the assay with MCF7 breast it was 0.16% (active); in the assay on HCT-116 colon, -50.8% (active); in the assay on HCC-2998 colon, -87.4% (active).

With `CCN(CC)CCN1CC(=O)Nc2cc(Cl)ccc21`, the growth with BT-549 breast is 107%; in the assay with MDA-MB-435 melanoma, 98.8%; in the assay on SW-620 colon it was 86.4%; with MCF7 breast, 104%; in the assay on HCT-116 colon, 102%; in the assay on HCC-2998 colon, 102%. For the same molecule, the growth with KM12 colon is 103%.

With `Nc1c(C(=O)Nc2ccccc2)sc2nc3c(cc12)CCCC3`, the growth is 66.6% in the assay with BT-549 breast; -30.6% (active) in the assay on MDA-MB-435 melanoma; 34.4% in the assay with SW-620 colon; 15.6% in the assay with MCF7 breast; 25.5% with HCT-116 colon; 24.5% in the assay with HCC-2998 colon. The growth in the assay with KM12 colon was 31.1%.

As to `O=C1/C(=C\c2ccc(F)cc2)CN(C(=O)c2ccccc2)C/C1=C\c1ccc(F)cc1`, the growth with BT-549 breast is 34.9%; with MDA-MB-435 melanoma, -39.4% (active); in the assay on SW-620 colon, -44.4% (active); in the assay with MCF7 breast, 1.32% (active); with HCT-116 colon, -55.3% (active); in the assay on HCC-2998 colon it was 16.4%.

On to `CC(=O)c1cc(Br)ccc1O`, for which the growth is 110% in the assay on BT-549 breast; 99.1% with MDA-MB-435 melanoma; 102% in the assay with SW-620 colon; 102% in the assay with MCF7 breast; 112% in the assay with HCT-116 colon; 101% with HCC-2998 colon.

With `CN(C)c1ccc(Cc2ccc(N(C)C)cc2Cl)c(Cl)c1`, the growth with BT-549 breast is 136%; in the assay on MDA-MB-435 melanoma it was 109%; in the assay with SW-620 colon, 91.2%; in the assay with MCF7 breast, 111%; with HCT-116 colon it was 95.4%; with HCC-2998 colon, 96.8%. The growth with KM12 colon is 90.4%.

As for `CN(C)CCCn1c(=O)c2ccccc2c2cnc3[nH]ccc3c21`, the growth is 34.1% in the assay on BT-549 breast; 11.9% in the assay on MDA-MB-435 melanoma; 5.02% (active) in the assay with SW-620 colon; 1.25% (active) in the assay on MCF7 breast; 2.85% (active) in the assay on HCT-116 colon; 30.3% in the assay with HCC-2998 colon.

Regarding `Nc1ccc2c(c1)C1(CCC2)NC(=O)NC1=O` (configuration not stated), the growth in the assay on BT-549 breast is 102%; in the assay with MDA-MB-435 melanoma, 102%; in the assay with SW-620 colon, 104%; in the assay with MCF7 breast, 97.2%; in the assay with HCT-116 colon it was 101%; in the assay with HCC-2998 colon, 115%. For the same molecule, the growth in the assay on KM12 colon was 102%.

As for `COc1ccc(-c2nc(-c3nc4ccc(Cl)cc4[nH]3)c3ccccn23)cc1`, the growth in the assay on BT-549 breast was 42.9%; in the assay with MDA-MB-435 melanoma it was 58.3%; in the assay on SW-620 colon, 75.2%; in the assay with MCF7 breast, 41.5%; in the assay with HCT-116 colon, 4.9% (active); with HCC-2998 colon, 69.3%.

On to `CCOC(=O)N1C/C(=C/c2ccc(Cl)cc2)C(=O)/C(=C/c2ccc(Cl)cc2)C1`, for which the growth with BT-549 breast is 81.5%; with MDA-MB-435 melanoma it was 38.4%; with SW-620 colon, 1.52% (active); with MCF7 breast, 5.24% (active); in the assay with HCT-116 colon it was -60.4% (active); in the assay with HCC-2998 colon, -59.8% (active).

For the molecule `c1ccc2c(-c3nc(N4CCOCC4)c4c5c(sc4n3)CCCCCC5)cccc2c1`, the growth was 97.9% in the assay with BT-549 breast; 111% in the assay with MDA-MB-435 melanoma; 108% in the assay with SW-620 colon; 91.8% in the assay on MCF7 breast; 109% with HCT-116 colon; 106% in the assay on HCC-2998 colon. Moreover, the growth with KM12 colon is 109%.

Take `CSc1nc(=O)n(Cc2ccc(Cl)cc2)c(=O)[nH]1`: the growth is 98% with BT-549 breast; 114% with MDA-MB-435 melanoma; 110% in the assay with SW-620 colon; 99.3% in the assay with MCF7 breast; 103% in the assay on HCT-116 colon; 103% in the assay with HCC-2998 colon. Also, in the assay with KM12 colon, the growth is 108%.

In the case of `COc1ccc(-c2cc(/C=C3\C(=O)Nc4ccc(Cl)cc43)[nH]n2)cc1OC`, the growth with BT-549 breast was 99.7%; with MDA-MB-435 melanoma, 91.5%; in the assay with SW-620 colon, 97.1%; in the assay on MCF7 breast it was 63.1%; in the assay with HCT-116 colon it was 73.2%; in the assay on HCC-2998 colon, 103%.

`CCC(=O)N1C/C(=C/c2ccc(OC)cc2)C(=O)/C(=C/c2ccc(OC)cc2)C1`: the growth with BT-549 breast was 13.2%; with MDA-MB-435 melanoma, -28.1% (active); in the assay on SW-620 colon, -50.1% (active); in the assay with MCF7 breast it was -4.78% (active); with HCT-116 colon, -70.8% (active); in the assay on HCC-2998 colon, -84% (active).

Values taken from PubChem BioAssay (NCI).
